This is part of a sample that, as a whole, favours compounds with a hit. Of some 79,000 tested, about 15% had one in any assay. Activity calls are given as the source filed them. Rule as the data show it: active = growth inhibition above about 70%; inactive = the rest.
Assays:
[1] = NCI Yeast Anticancer Drug Screen. Data for the mec2-1 strain (AID 157); conditions: S. cerevisiae mec2-1 strain, active compounds read high
Outline: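 Each compound was tested on mec2-1 yeast, a strain altered in DNA damage repair or cell cycle control. Growth inhibition is reported relative to vehicle.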

[2] = NCI Yeast Anticancer Drug Screen. Data for the rad14 strain (AID 159);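 also: 0% = growth of vehicle-treated control cultures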; conditions: S. cerevisiae rad14 strain growth inhibition, active compounds read high
Outline: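 Here, inhibition of yeast growth was measured after compound exposure, using a strain with a genetic defect in DNA damage repair and vehicle-treated cultures as the reference.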

[3] = NCI Yeast Anticancer Drug Screen. Data for the sgs1 mgt1 strain (AID 161);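 also: 0% = growth of cultures given vehicle only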; conditions: S. cerevisiae sgs1 mgt1 strain, active compounds read high
Outline: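 Mutant yeast exposed to compound; growth scored against vehicle-only wells.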

[4] = NCI Yeast Anticancer Drug Screen. Data for the CLN2oe strain (AID 163);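 also: 0% = growth of vehicle-only control cultures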; conditions: S. cerevisiae CLN2oe strain, active compounds read high
Outline: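 First, the altered yeast strain was treated with each compound; second, its growth was measured; finally, inhibition was derived by comparison with vehicle controls.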

[5] = NCI Yeast Anticancer Drug Screen. Data for the cln2 rad14 strain (AID 165);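 also: 0% = growth equal to vehicle treated cultures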; conditions: S. cerevisiae cln2 rad14 strain, active compounds read high
Outline: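 Test compounds were added to cln2 rad14 yeast cultures; inhibition of growth was then determined by comparison with vehicle treatment.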

[6] = NCI Yeast Anticancer Drug Screen. Data for the bub3 strain (AID 167); conditions: S. cerevisiae bub3 mutant strain, active compounds read high
Outline: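 Whole-cell yeast assay. The mutant strain was incubated with compounds, and growth inhibition was determined by comparison with vehicle-treated cells.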

[7] = NCI Yeast Anticancer Drug Screen. Data for the wt2 strain (AID 169);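 also: 0% = growth of vehicle-treated yeast cultures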; conditions: S. cerevisiae wt2 strain growth inhibition, active compounds read high
Outline: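 The panel's yeast strains carry defined changes in DNA repair or cell cycle genes. Each strain is grown with compound, and growth loss is scored relative to vehicle.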

[8] = NCI Yeast Anticancer Drug Screen. Data for the mlh1 strain (AID 171);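 also: 0% = growth of vehicle-treated control cultures of the same strain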; conditions: S. cerevisiae mlh1 strain growth inhibition, active compounds read high
Outline: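 Inhibition values reflect reduced yeast growth in the presence of compound, referenced to vehicle controls, using a strain chosen for its alteration in DNA repair or cell cycle control.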

[9] = NCI Yeast Anticancer Drug Screen. Data for the sgs1 strain (AID 173);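 also: 0% = growth of vehicle-only control cultures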; conditions: S. cerevisiae sgs1 mutant, active compounds read high
Outline: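 Vehicle-treated cultures served as reference for growth inhibition of a yeast strain altered in DNA damage repair or cell cycle control after compound exposure.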

[10] = NCI Yeast Anticancer Drug Screen. Data for the mlh1 rad18 strain (AID 175); conditions: S. cerevisiae mlh1 rad18 strain growth inhibition, active compounds read high
Outline: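 Inhibition values reflect reduced growth of mutant yeast versus vehicle-treated controls following compound exposure; the mutations affect DNA damage repair.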

[11] = NCI Yeast Anticancer Drug Screen. Data for the rad52 strain (AID 147);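 also: 0% = growth of vehicle-treated control cultures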; conditions: S. cerevisiae rad52 mutant growth inhibition, active compounds read high
Outline: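 Inhibition of yeast growth, referenced to vehicle controls, was the measured output for a strain with defective DNA damage repair.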

[12] = NCI Yeast Anticancer Drug Screen. Data for the rad50EPP+ strain (AID 151);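 also: 0% = growth of vehicle-treated control cultures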; conditions: S. cerevisiae rad50 mutant strain, active compounds read high
Outline: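 Genetically defined yeast (rad50EPP+, DNA damage repair alteration) is grown with compound, and inhibition of growth is expressed relative to vehicle-treated controls.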

[13] = NCI Yeast Anticancer Drug Screen. Data for the mgt1 strain (AID 153); conditions: S. cerevisiae mgt1 mutant growth inhibition, active compounds read high
Outline: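 In the mgt1 strain, test compounds were added and growth inhibition was determined relative to vehicle-treated controls.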

[14] = NCI Yeast Anticancer Drug Screen. Data for the rad50 strain (AID 155);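 also: 0% = growth of vehicle-only cultures of the same strain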; conditions: S. cerevisiae rad50 strain growth inhibition, active compounds read high
Outline: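 Growth of the mutant yeast was measured after compound exposure and referenced to vehicle-treated cultures.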

[15] = NCI Yeast Anticancer Drug Screen. Data for the rad18 strain (AID 177); conditions: S. cerevisiae rad18 mutant growth inhibition, active compounds read high
Outline: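 Steps: expose repair-mutant yeast to compound; measure growth; express as inhibition relative to vehicle control.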

[16] = at 5.0 µM (retest, dose inferred, filed as 0.5)
[17] = at 50.0 µM (retest, dose inferred, filed as 5.0)

Measured: growth inhibition

O=C1C=CC(=Nc2ccc3c(c2)Cc2cc(NC(=O)C(F)(F)F)ccc2-3)O1
active: [1]; at 100.0 µM 96% | [2]; at 100.0 µM 98% | [3]; [17] 97% | [3]; at 50.0 µM 98.3% | [4]; at 100.0 µM 96% | [5]; [17] 93% | [6]; [17] 96% | [6]; at 50.0 µM 87.7% | [6]; at 100.0 µM 96% | [7]; at 100.0 µM 98% | [8]; at 100.0 µM 98% | [9]; at 100.0 µM 98% | [10]; [16] 79% | [10]; [17] 94% | [10]; at 50.0 µM 98.3%
inactive: [2]; at 1.2 µM 6% | [2]; at 3.7 µM 15% | [2]; at 11.0 µM 32% | [2]; at 33.0 µM 62% | [3]; [16] 51% | [4]; at 1.2 µM -4% | [4]; at 3.7 µM 1% | [4]; at 11.0 µM 10% | [4]; at 33.0 µM 23% | [5]; [16] 7% | [5]; at 50.0 µM 3.55% | [6]; at 1.2 µM -7% | [6]; at 3.7 µM -6% | [6]; [16] 25% | [6]; at 11.0 µM 0% | [6]; at 33.0 µM 13% | [7]; at 1.2 µM 1% | [7]; at 3.7 µM 3% | [7]; at 11.0 µM 15% | [7]; at 33.0 µM 26% | [8]; at 1.2 µM 3% | [8]; at 3.7 µM 9% | [8]; at 11.0 µM 22% | [8]; at 33.0 µM 39% | [9]; at 1.2 µM 7% | [9]; at 3.7 µM 15% | [9]; at 11.0 µM 34% | [9]; at 33.0 µM 63%

O=C(c1ccc(Cl)cc1)C1OC12C(=O)Nc1ccccc12 (centres undefined)
inactive: [11]; at 1.2 µM 20% | [12]; at 1.2 µM 17% | [13]; at 1.2 µM 31% | [14]; at 1.2 µM 13% | [1]; at 1.2 µM 38% | [2]; at 1.2 µM 24% | [6]; at 1.2 µM 43% | [7]; at 1.2 µM 9% | [8]; at 1.2 µM 8% | [9]; at 1.2 µM 8% | [15]; at 1.2 µM 6%
active: [11]; at 3.7 µM 99% | [11]; at 11.0 µM 99% | [11]; at 33.0 µM 99% | [11]; at 100.0 µM 99% | [12]; at 3.7 µM 99% | [12]; at 11.0 µM 99% | [12]; at 33.0 µM 99% | [12]; at 100.0 µM 99% | [13]; at 3.7 µM 100% | [13]; at 11.0 µM 100% | [13]; at 33.0 µM 100% | [13]; at 100.0 µM 99% | [14]; at 3.7 µM 99% | [14]; [16] 100% | [14]; at 11.0 µM 99% | [14]; at 33.0 µM 99% | [14]; [17] 99% | [14]; at 50.0 µM 99.5% | [14]; at 100.0 µM 99% | [1]; at 3.7 µM 99% | [1]; [16] 100% | [1]; at 11.0 µM 99% | [1]; at 33.0 µM 99% | [1]; [17] 100% | [1]; at 50.0 µM 99.7% | [1]; at 100.0 µM 99% | [2]; at 3.7 µM 99% | [2]; at 11.0 µM 99% | [2]; at 33.0 µM 99% | [2]; at 100.0 µM 99% | [3]; [16] 100% | [3]; [17] 100% | [3]; at 50.0 µM 99.5% | [5]; [16] 100% | [5]; [17] 100% | [5]; at 50.0 µM 99.7% | [6]; at 3.7 µM 99% | [6]; [16] 100% | [6]; at 11.0 µM 99% | [6]; at 33.0 µM 99% | [6]; [17] 100% | [6]; at 50.0 µM 99.7% | [6]; at 100.0 µM 99% | [7]; at 3.7 µM 99% | [7]; at 11.0 µM 99% | [7]; at 33.0 µM 99% | [7]; at 100.0 µM 99% | [8]; at 3.7 µM 99% | [8]; at 11.0 µM 99% | [8]; at 33.0 µM 99% | [8]; at 100.0 µM 99% | [9]; at 3.7 µM 99% | [9]; at 11.0 µM 99% | [9]; at 33.0 µM 99% | [9]; at 100.0 µM 99% | [10]; [16] 100% | [10]; [17] 100% | [10]; at 50.0 µM 99.5% | [15]; at 3.7 µM 99% | [15]; at 11.0 µM 99% | [15]; at 33.0 µM 98% | [15]; at 100.0 µM 99%

Cc1ccc(C2C(Cl)C(=O)N2n2cnc3ccccc3c2=O)cc1 (centres undefined)
active: [6]; [17] 84%
inactive: [11]; at 1.2 µM 6% | [11]; at 3.7 µM 11% | [11]; at 11.0 µM 8% | [11]; at 33.0 µM 9% | [11]; at 100.0 µM -8% | [12]; at 1.2 µM -13% | [12]; at 3.7 µM -6% | [12]; at 11.0 µM -3% | [12]; at 33.0 µM 34% | [12]; at 100.0 µM 51% | [13]; at 1.2 µM -15% | [13]; at 3.7 µM -11% | [13]; at 11.0 µM -23% | [13]; at 33.0 µM -19% | [13]; at 100.0 µM -27% | [14]; at 1.2 µM -2% | [14]; at 3.7 µM 0% | [14]; [16] 14% | [14]; at 11.0 µM -6% | [14]; at 33.0 µM -6% | [14]; [17] -4% | [14]; at 50.0 µM -15.2% | [14]; at 100.0 µM -20% | [1]; at 1.2 µM -6% | [1]; at 3.7 µM -12% | [1]; [16] -16% | [1]; at 11.0 µM -10% | [1]; at 33.0 µM -11% | [1]; [17] 10% | [1]; at 50.0 µM 12.5% | [1]; at 100.0 µM -15% | [2]; at 1.2 µM -15% | [2]; at 3.7 µM -19% | [2]; at 11.0 µM -9% | [2]; at 33.0 µM -12% | [2]; at 100.0 µM -4% | [3]; [16] -4% | [3]; [17] 20% | [3]; at 50.0 µM -0.75% | [4]; at 1.2 µM -23% | [4]; at 3.7 µM -43% | [4]; at 11.0 µM -18% | [4]; at 33.0 µM -54% | [4]; at 100.0 µM -20% | [5]; [16] 4% | [5]; [17] 28% | [5]; at 50.0 µM 6.4% | [6]; at 1.2 µM -10% | [6]; at 3.7 µM -7% | [6]; [16] 33% | [6]; at 11.0 µM 3% | [6]; at 33.0 µM 46% | [6]; at 50.0 µM 68.6% | [6]; at 100.0 µM 62% | [8]; at 1.2 µM -39% | [8]; at 3.7 µM -39% | [8]; at 11.0 µM -41% | [8]; at 33.0 µM -34% | [8]; at 100.0 µM -4% | [9]; at 1.2 µM 11% | [9]; at 3.7 µM 17% | [9]; at 11.0 µM 11% | [9]; at 33.0 µM 22% | [9]; at 100.0 µM 30% | [10]; [16] -9% | [10]; [17] 6% | [10]; at 50.0 µM -11.2% | [15]; at 1.2 µM -1% | [15]; at 3.7 µM 6% | [15]; at 11.0 µM -1% | [15]; at 33.0 µM -7% | [15]; at 100.0 µM -5%

From PubChem BioAssay (NCI)
